# Results: the OligoGym collection
# Biological target: TSC22D2
# Test: pooled miR-30 sensor sort-seq; sequence = guide strand
# Conditions: shRNA
# Note: reference of the scale not given here.
row,Sequence,sensor-assay potency score (higher = more potent)
1,TTAACAGTGCATTTTCTCGTTC,-0.691
2,TAGTATTCCATACACGTCCATC,-1.07
3,TTTAACAGTGCATTTTCTCGTT,0.0173
4,TCTTCTAGTATCGTCGACTTGC,0.0712
5,AAAACTTCCACTTCTTCTCTTA,0.265
6,TTTTCTTCTAGTATCGTCGACT,-0.0154
7,TAGCTGTGACACAGCAGTCAAG,-1.48
8,TAGTATCGTCGACTTGCCCGAC,-0.774
9,TCAACAGGAATAGCTATGCTGA,-0.503
10,TAAAACTTCCACTTCTTCTCTT,0.683
11,TATTCCATACACGTCCATCGGC,-0.556
12,TTCTCTTACTGCATACATCAAA,-0.826

# Biological target: TSC22D3
# Test: as above
# Conditions: shRNA
row,Sequence,sensor-assay potency score (higher = more potent)
1,AACTTCTCCAGCTGCTCTGGGC,-1.22
2,TCGATCTTGTTGTCTATGGCCA,-0.64
3,TTGTCGGTATTGAGGTTCTCAA,-1.48
4,TAGGACATCTCTTGGCACCAGC,-0.981
5,TGAGCTTGTCGGTATTGAGGTT,-0.394
6,TTCTTCATAGGAACAGTCGTTG,-0.524
7,TTCGATCTTGTTGTCTATGGCC,0.125
8,TAGCTGGGAGTTCTTCTCCACC,-1.58
9,ATGCTGTTGAGCTTGTCGGTAT,-1.17
10,TTGTCTATGGCCACCACGCTGG,-0.721
11,TTGTTGTCTATGGCCACCACGC,-1.5
12,TTCTTCACCAGATCCATGGCCT,0.0668
13,TGTTCTCACGCTCTAGCTGGGA,-0.875
14,TTGCCAGGGTCTTCAACAGGGT,-0.965
15,TTATGCTGTTGAGCTTGTCGGT,-0.79
16,TTGTTGTTCTCCCCGCTGCTGC,-1.15
17,TTCAGGGCTCAGACAGGACTGG,-0.708
18,TCTCTCACAGCATACATCAGAT,-0.863
19,TCGTTGATCAGGTAGCAGGGGT,-0.312
20,TTGAGCTTGTCGGTATTGAGGT,-0.00573
21,TATGCTGTTGAGCTTGTCGGTA,-0.561
22,ATTGAGGTTCTCAAAGACCAGC,-1.14
23,ATGGTCTGGTCGATGTTGCGGT,-0.997
24,TTCTTCTCCACCAGCTCTCGGA,-1.12

# Biological target: TSEN34
# Test: as above
# Conditions: shRNA
row,Sequence,sensor-assay potency score (higher = more potent)
1,TTTCTGCTTCTTAGCAGCCTGG,-1.47
2,TACTGTAGCGCAGCTCGTGGGC,-0.594
3,ATCACTGGTCTCATCCTCTTTG,-0.941
